The results in this text go back to PubChem BioAssay AID504397 (Broad Institute, 2011).

Structures are written as SMILES. Entries with a potency or affinity are not part of this list. The source made the active and inactive calls. How the calls were made is not given here.

The nature of the assay: toxicity toward cultured mammalian cells – cell-based, plate reader, cherry-pick samples, cytotoxicity control, dose response (AID 504397). The note with it: plate reader viability; series mostly up to 35 µM.

Regarding `CCOC(=O)[C@@H]1[C@H]2COc3ccc(Br)cc3[C@@H]2N2C(=O)N(c3cccc(C)c3)C(=O)[C@]12C`, the compound was classed as inactive.
